# Compound activity deposited in PubChem BioAssay by National Center for Advancing Translational Sciences (NCATS).
# IL1B secr inh – inhibitors of inflammasome signaling (IL-1 beta secretion). THP-1 LPS/ATP IL-1B secretion, AlphaLISA, 16 h; active compounds read low. activity change, % at 57.5 µM. 360,000 compounds, 4.7% hits; in the data active means activity change below about -50%; inconclusive means mostly about -30% to -49%; further: on the % scale 0 is the no-effect control and ±100 the full control effect
#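 THP-1 cells pretreated 1 hr with compounds (up to 57.5 uM final), then stimulated with LPS (250 ng/mL final) plus ATP (1.25 mM final); secreted IL-1B measured by AlphaLISA after 16 hr, decreased signal indicating inhibition.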
# TGFb inhibitor – inhibitors of TGF-b signaling. 410,000 compounds, 1.2% hits. HepG2 CAGA-GFP TGF-b/SMAD3 reporter, GFP fluorescence, 18 h; TGF-beta stimulated, 500 pg/mL final. Potency, µM (doses to about 46.1 µM), for inactives: at the top dose activity, negative = inhibition, actives largely listed as inhibitors; further: potency means the concentration at half of the fitted maximal effect; on the % scale 0 is the no-effect control and ±100 the full control effect; nearly all actives have a fitted effect of over 65% in size
#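 HEPG2 CAGA-GFP cells (1000/well, DMEM with 1% FBS) were pre-incubated 2 h at 37 degrees C, given compound by pin tool, then stimulated with TGF-beta at 500 pg/mL final for 18 h before per-cell GFP fluorescence imaging.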
# S-ASM inh – human S-ASM enzyme inhibition | Potency, µM (series often up to 57.5 µM), for inactives: top-dose activity change, negative = inhibition, hits mostly inhibitors | 340,000 compounds, 0.006% hits | placental ASM, HMU-PC fluorogenic substrate, 60 min; further: potency means the concentration at half of the fitted maximal effect
# Target sequence (P17405 47-631 limits assumed): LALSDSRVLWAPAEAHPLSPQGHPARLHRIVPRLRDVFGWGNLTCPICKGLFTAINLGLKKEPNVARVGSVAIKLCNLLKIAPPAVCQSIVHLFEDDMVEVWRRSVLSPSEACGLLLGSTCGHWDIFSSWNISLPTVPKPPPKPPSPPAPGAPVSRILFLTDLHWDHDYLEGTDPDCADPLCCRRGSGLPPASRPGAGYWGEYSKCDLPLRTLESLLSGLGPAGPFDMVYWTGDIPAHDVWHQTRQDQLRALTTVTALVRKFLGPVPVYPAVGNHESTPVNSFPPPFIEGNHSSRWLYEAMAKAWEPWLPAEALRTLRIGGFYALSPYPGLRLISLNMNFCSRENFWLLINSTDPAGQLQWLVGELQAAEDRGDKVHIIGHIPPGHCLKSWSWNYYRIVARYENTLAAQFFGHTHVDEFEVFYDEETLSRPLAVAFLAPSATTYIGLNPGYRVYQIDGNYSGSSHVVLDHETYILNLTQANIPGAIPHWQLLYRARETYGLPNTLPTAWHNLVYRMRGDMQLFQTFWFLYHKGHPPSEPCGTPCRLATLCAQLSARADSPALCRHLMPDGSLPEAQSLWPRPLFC
#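 Fluorescence read-out (Ex 386 nm, Em 447 nm) after stopping the reaction at pH 10. Enzyme: ASM from human placenta; substrate HMU-PC0, 9 uM final; 60 min, 37 °C. Compound preincubation 10 min, ambient temperature.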
# HepG2 viability – HepG2 cytotoxicity, counter-screen for TGF-b inhibitors; HepG2 CAGA-GFP viability, ATP luminescence, 18 h; Potency, µM (top dose mostly 46.1 µM), for inactives: at the highest dose activity change, negative = cytotoxicity, usual class: cytotoxic; 410,000 compounds, 0.76% hits; AID 588856; further: potency means the concentration at half of the fitted maximal effect
#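 CellTiter-Glo luminescence gave cytotoxicity after 18 hours at 37 degrees C. The cells were HepG2 CAGA-GFP in 1% FBS DMEM, stimulated with 500 pg/mL TGF-beta after compound addition. %Activity was normalised to no-cell wells (complete cell-killing) and DMSO (no toxicity), and curves were fitted and classified.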
# DT40 TDP1 CPT – DT40-hTDP1 cell growth loss with CPT; chicken DT40 Tdp1-/-;hTDP1 cells + 20 nM CPT, ATP luminescence, 48 h; Potency, µM (highest dose often 46.2 µM), inactives show top-dose activity change, negative = growth inhibition, hits mostly inhibitors; 420,000 compounds, 12% hits; further: potency means the concentration at half of the fitted maximal effect; on the % scale 0 is the no-effect control and ±100 the full control effect; nearly all actives have a fitted effect of over 55% in size
#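 Chicken DT40 Tdp1-/- cells complemented with human TDP1, 400 cells/well, exposed to compounds plus 20 nM camptothecin for at least 48 h at 37 C; viability read as ATP content by CellTiter-Glo luminescence.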
# DT40 TDP1 no CPT – qHTS for Inhibitors of human tyrosyl-DNA phosphodiesterase 1 (TDP1): qHTS in cells in absence of CPT; DT40 Tdp1-/- hTDP1 cells, no CPT, ATP luminescence, 48 h; Potency, µM (series often up to 46.2 µM), inactives show top-dose activity change, negative = growth inhibition, hits mostly inhibitors; 420,000 compounds, 15% hits; AID 686978, 2013; further: potency means the concentration at half of the fitted maximal effect; on the % scale 0 is the no-effect control and ±100 the full control effect; nearly all actives have a fitted effect of over 55% in size
#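 Readout: luminescence from CellTiter-Glo after 30 min in the dark at RT. Cells: DT40 Tdp1-/- with stable hTDP1, 400/well. Exposure: compounds alone, ≥48 hr, 37 °C.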
# Active calls of the source: *; ? = inconclusive; · = no result given; ! = not confirmed by another sample. Only some compounds are listed: those with a hit (about 19% of all), similar ones and a draw of the others. Unless noted, the call rests on the fitted dose curve; in most records, active means well fitted curve in the direction sought with a large enough effect; inconclusive means small, poorly fitted or top-dose-only effect, or another doubt; inactive means no such curve, though single readings can be large; an effect the other way counts as inactive or inconclusive.
SMILES,IL1B secr inh,TGFb inhibitor,S-ASM inh,HepG2 viability,DT40 TDP1 CPT,DT40 TDP1 no CPT
S=C(Nc1ccccc1)c1ccccn1,0,11µM*,-5%,-40%,0.65µM*,0.92µM*
COc1cc(C)ccc1OCCCCNCc1ccccc1,-6,-8%,-3%,-9%,-26%,?
Cn1cnnc1Sc1ccc(C(F)(F)F)cc1[N+](=O)[O-],?,4%,0%,0%,3%,-1%
Cc1nc(C)c(C(=O)Nc2ccccc2)s1,-17,7%,6%,-5%,-1%,-20%
COc1cc(C(C(=O)NC(C)(C)C)N(C(=O)CNC(=O)c2cccs2)c2cccnc2)cc(OC)c1OC (stereo not given),-6,-21%,1%,-28%,10%,3%
O=C(O)Cc1cn(-c2ccccc2)nc1-c1ccc(Cl)cc1,-2,-32%,4%,-26%,?,?
CCc1nc2ccc(C(=O)N3CCN(c4ccccc4F)CC3)cc2nc1CC,-11,?,-1%,13%,21µM*,5.8µM*!
COc1ccc(Nc2nc(-c3cccnc3)cs2)c(OC)c1,?,0%,-3%,-1%,?,?
COc1cc(CN2CC(=O)N(c3ccccc3Cl)C2=S)cc(OC)c1OC,-14,0%,-1%,-18%,18µM*,?
Cc1ccsc1CN(C)C(=O)CCc1nnc(COc2ccccc2)o1,-14,2%,-2%,-1%,8%,7%
CCOC(=O)c1ccccc1NC(=O)CCc1nc(-c2ccc(C)cc2)no1,·,3%,·,0%,-25%,-26%
CCOC(=O)C(Cc1ccc(O)cc1)NC(=O)CCc1c[nH]c2ccccc12 (stereo not given),-13,?,2%,-70%,-4%,-3%
Cc1ccccc1N1C(S)=C(C#N)C(=O)NC1c1cccs1 (stereo not given),-6,-12%,-2%,1%,?,?
O=C(Cc1ccc(-c2ccccc2)cc1)NCc1ccccc1,4,?,4%,1%,0.52µM*,0.46µM*
O=[N+]([O-])c1ccc(O)c2cccnc12,8,-2%,-5%,-2%,-4%,-11%
CN(C)c1ccc(CN(CC2CCCO2)C(=O)c2ccc(Br)cc2)cc1 (stereo not given),·,-11%,·,-21%,?,-78%
CN(C(=O)c1cccc(NC(=O)Cc2cccc([N+](=O)[O-])c2)c1)C1CCCC1,·,?,1%,-14%,18µM*,?
CN(C(=O)c1cccc(NC(=O)Cc2ccc([N+](=O)[O-])cc2)c1)C1CCCC1,-24,?,0%,-15%,23µM*,26µM*
COc1ccc(O)c(-c2cc(-c3cccc(Br)c3)n[nH]2)c1,-6,?,-8%,-129%,?,16µM*
COc1ccc(N2CC(NC(=O)c3ccc4c(c3)OCO4)CC2=O)cc1 (stereo not given),·,2%,·,-12%,-24%,-20%
CCCCN(Cc1cc2cc(OC)ccc2[nH]c1=O)S(=O)(=O)c1ccc(C)cc1,-20,-13%,31%,-18%,10µM*,7.3µM*
C/C(=N/NC(=O)c1ccc(C)s1)c1cccc(NC(=O)COc2ccc(Cl)cc2C)c1,-2,0%,-4%,-18%,?,?
O=C(Nc1cccc(-c2nc3ccccc3o2)c1)c1cccc2c(Cl)cccc12,·,13%,·,3%,·,·
O=C(c1ccc(OC2CCN(Cc3ccccc3C(F)(F)F)CC2)cc1)N1CCCCC1,-85*,?,·,-79%,?,?
COCCn1c(Cc2ccccc2)nnc1SC(C)C(=O)NC1CC1 (stereo not given),8,-3%,-3%,1%,1%,23%
SMILES,IL1B secr inh,TGFb inhibitor,S-ASM inh,HepG2 viability,DT40 TDP1 CPT,DT40 TDP1 no CPT
COCCNc1nc2c(c(=O)n(Cc3ccc(OC)cc3)c(=O)n2C)n1C,46,8%,0%,-4%,-6%,-3%
Oc1ccc(C(=S)N2CCN(c3cccc(Cl)c3)CC2)cc1,-93*,?,-5%,3%,?,?
Cc1ccc(S(=O)(=O)Nc2ccc3c(c2)C(=O)N([C@@H](C)CO)C[C@@H](C)[C@@H](CN(C)C(=O)NC2CCCCC2)OCCCC[C@H](C)O3)cc1,-16,6%,·,-5%,0%,-16%
O=c1c2ccccc2sc2c(CO)ccc(NCCN3CCCCC3)c12,-101*,?,-20%,-10%,0.41µM*,0.92µM*
CCOC(=O)c1c(NC(=O)c2nn(CC)cc2Br)c(C#N)cn1-c1ccccc1,?,?,-10%,-4%,?,21µM*
O=C(COC(=O)c1c[nH]c2ccccc12)NC1CCCC1,4,42%,4%,14%,-6%,-17%
CCc1ccc(OCC(=O)NC(NC(=S)Nc2ccc(Cl)cc2)C(Cl)(Cl)Cl)cc1 (stereo not given),-20,7.1µM*,4%,8.9µM*,15µM*,13µM*
Cc1cc(Cl)ccc1Nc1ncnc2onc(C)c12,·,-11%,·,1%,?,?
c1ccc(-c2ccc(-n3ccnc3)cc2)cc1,-24,-2%,3%,-29%,26µM*,?
COCCNc1nc2c(c(=O)n(Cc3cccc(Br)c3)c(=O)n2C)n1C,26,?,2%,-4%,?,23µM*
C=CCn1c(C)nnc1SCC(=O)Nc1oc(C)c2c(C)n[nH]c(=O)c12,5,33%,2%,2%,6%,11%
CCOC(=O)N(C)c1c(CC)nc2c(OCCOc3ccccc3)cccn12,-15,-20%,·,1%,?,16µM*
CCCc1nc2ccc(N)cc2c(=O)n1Cc1ccccc1Cl,0,-16%,32%,21%,13%,13%
CCc1ccc(N(CC)C(=O)Cn2cnc3sc(C)c(S(=O)(=O)N4CCN(c5ncccn5)CC4)c3c2=O)cc1,·,-2%,·,-5%,5%,5%
CCNc1ncc2nc(-c3cc(F)cc(F)c3)c(=O)n(-c3ccc(OC)cc3)c2n1,·,·,·,·,7%,-8%
